Bioassay records from PubChem.
Pol eta inh-1: qHTS for Inhibitors of Polymerase Eta | Potency, µM (top dose mostly 114 µM), usual class: inhibitors | DNA polymerase eta (Homo sapiens), Q9Y253 | recombinant Pol eta, fluorescent DNA replication assay | actives 1.2% (n = 390,000)
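Pol eta (10 nM) was preincubated with compounds for 15 min at room temperature, after which fluorescent replication substrate (50 nM final) was added to start the reaction. Fluorescence was read kinetically at 0 and 10 min.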
FEN1 inh-1: qHTS Assay for the Inhibitors of Human Flap endonuclease 1 (FEN1); Potency, µM (highest dose often 114 µM), hits mostly inhibitors; Recombinant FEN1 flap cleavage, fluorescence, 15 min; actives 0.35% (n = 390,000); further: nearly all actives have a fitted effect of over 65% in size
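FEN1 at 10 nM preincubated with compounds 15 min at room temperature, then flap DNA substrate added at 50 nM final. Signal read at 0 and 15 min; concentration-response fitted with four-parameter Hill equation.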
POLB inh: qHTS Assay for Inhibitors of DNA Polymerase Beta; P06746; actives 1.3% (n = 340,000); Potency, µM (titrated, usually from 114 µM), usual class: inhibitors; Pol beta primer extension/strand displacement, fluorescence kinetic
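Curves were derived by four-parameter Hill fits of normalized qHTS data. The kinetic fluorescent primer-extension read was taken at 0 and 10 min after 50 nM substrate, following a 15 min room-temperature preincubation of 10 nM enzyme with compounds.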
WRN helicase inh-1: qHTS for Inhibitors of WRN Helicase. Bifunctional 3'-5' exonuclease/ATP-dependent helicase WRN (Homo sapiens), Q14191. Potency, µM (doses to about 114 µM), hits mostly inhibitors. AID 651768, 2012. actives 0.46% (n = 360,000). WRN helicase unwinding, fluorescent forked duplex, kinetic; further: nearly all actives have a fitted effect of over 55% in size
Target sequence (Q14191 whole entry, looked up): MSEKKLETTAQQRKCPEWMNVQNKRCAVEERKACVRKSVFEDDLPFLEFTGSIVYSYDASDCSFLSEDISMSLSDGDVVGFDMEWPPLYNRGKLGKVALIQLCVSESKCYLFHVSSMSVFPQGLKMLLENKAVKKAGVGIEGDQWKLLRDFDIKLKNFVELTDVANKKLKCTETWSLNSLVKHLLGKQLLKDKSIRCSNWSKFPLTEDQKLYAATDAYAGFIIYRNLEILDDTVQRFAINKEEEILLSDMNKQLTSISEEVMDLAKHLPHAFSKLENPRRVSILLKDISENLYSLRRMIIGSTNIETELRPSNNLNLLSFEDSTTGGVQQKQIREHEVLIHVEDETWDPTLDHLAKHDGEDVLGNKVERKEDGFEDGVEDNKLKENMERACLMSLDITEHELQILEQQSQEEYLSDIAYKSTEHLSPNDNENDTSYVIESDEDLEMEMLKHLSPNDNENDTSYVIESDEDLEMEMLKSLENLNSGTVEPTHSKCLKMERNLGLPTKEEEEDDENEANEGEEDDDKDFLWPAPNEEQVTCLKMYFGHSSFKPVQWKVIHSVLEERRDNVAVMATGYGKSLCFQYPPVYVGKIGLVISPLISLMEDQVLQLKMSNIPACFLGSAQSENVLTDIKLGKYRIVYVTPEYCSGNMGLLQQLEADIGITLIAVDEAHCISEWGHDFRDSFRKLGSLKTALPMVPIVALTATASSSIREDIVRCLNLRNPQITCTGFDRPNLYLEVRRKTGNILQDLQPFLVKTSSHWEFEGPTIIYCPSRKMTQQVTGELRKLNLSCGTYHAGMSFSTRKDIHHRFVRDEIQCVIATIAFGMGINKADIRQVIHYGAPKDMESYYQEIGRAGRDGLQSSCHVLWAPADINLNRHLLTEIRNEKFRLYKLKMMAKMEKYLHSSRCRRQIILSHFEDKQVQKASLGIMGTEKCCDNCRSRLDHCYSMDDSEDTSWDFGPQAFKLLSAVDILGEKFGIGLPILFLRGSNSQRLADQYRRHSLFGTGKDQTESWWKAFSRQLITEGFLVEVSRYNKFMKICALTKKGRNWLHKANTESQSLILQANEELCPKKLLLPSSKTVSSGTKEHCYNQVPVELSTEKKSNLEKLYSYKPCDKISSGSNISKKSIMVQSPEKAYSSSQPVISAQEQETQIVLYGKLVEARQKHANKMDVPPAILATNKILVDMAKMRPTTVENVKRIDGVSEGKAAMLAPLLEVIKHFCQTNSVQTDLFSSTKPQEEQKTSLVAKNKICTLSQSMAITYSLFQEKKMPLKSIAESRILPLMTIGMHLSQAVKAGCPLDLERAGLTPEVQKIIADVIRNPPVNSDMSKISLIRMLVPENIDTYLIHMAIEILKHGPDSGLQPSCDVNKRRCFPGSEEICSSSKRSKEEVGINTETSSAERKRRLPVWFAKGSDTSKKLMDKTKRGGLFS
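Screening of the MLSMR collection measured strand separation of a quenched forked DNA duplex (100 nM) by 20 nM WRN with 2 mM ATP, all final. Compounds were preincubated with enzyme 15 min at room temperature.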
POLI inh: qHTS for Inhibitors of Polymerase Iota; Potency, µM (series often up to 115 µM), hits mostly inhibitors; AID 588590, 2011; Pol iota fluorescent replication assay, 10 min; actives 1% (n = 390,000); DNA polymerase iota (Homo sapiens), Q9UNA4
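Pol iota at 10 nM preincubated 15 min with compounds at room temperature; reaction started with fluorescent substrate, 50 nM final. Fluorescence read kinetically at 0 and 10 min; buffer-only wells as negative control.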
Pol kappa inh-1: qHTS for Inhibitors of Polymerase Kappa; Potency, µM (top dose mostly 107 µM), actives largely listed as inhibitors; actives 0.53% (n = 400,000); purified Pol kappa, fluorescent DNA synthesis assay, 10 min; AID 588579, 2011; DNA polymerase kappa (Homo sapiens), Q9UBT6
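Kinetic fluorescence readout at 0 and 10 min followed reaction start with substrate at 50 nM final. Beforehand, enzyme (10 nM Pol kappa) stood 15 min with compound at room temperature; buffer-only wells were negative controls.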
TbPGK inh: qHTS for inhibitors of Phosphogylcerate Kinase: Hit Validation Screen; actives 79% (n = 500); TbPGK coupled GAPDH assay, Kinase-Glo luminescence; Potency, µM (highest dose often 57.5 µM), usual class: inhibitors; shares compounds with Pol kappa inh-1; further: nearly all actives have a fitted effect of over 65% in size
Pol iota confirm: qHTS for Inhibitors of Polymerase Iota: Confirmatory Assay for Cherry-picked Compounds; Pol iota primer extension, TAMRA/BHQ fluorescence; shares compounds with Pol kappa inh-1; actives 77% (n = 1,500); Potency, µM, most hits filed as inhibitors
GALK confirm: Confirmation Assay for Inhibitors of Human Galactokinase (GALK); shares compounds with Pol eta inh-1; purified GALK, Kinase-Glo ATP depletion luminescence; Potency, µM (top dose mostly 115 µM), most hits filed as inhibitors; actives 70% (n = 150); AID 2015, 2009
Redox cycling: Confirmatory Assay for Inhibitors of Human Galactokinase (GALK): Phenol-HRP redox assay counterscreen. shares compounds with Pol eta inh-1. Phenol red-HRP H2O2 redox cycling, absorbance 600 nm. Potency, µM (highest dose often 115 µM), actives largely listed as inhibitors. actives 40% (n = 150)
HEK293 viability: Secondary Assay for Inhibitors of Human Galactokinase (GALK): HEK-293 Cell Viability Assay. Potency, µM (highest dose often 46.1 µM), most hits filed as inhibitors. shares compounds with Pol eta inh-1. HEK-293 viability, ATP luminescence (CellTiter-Glo), 24/48 h. actives 10% (n = 170)
Pol kappa inh-2: qHTS for Inhibitors of Polymerase Kappa: Confirmatory Assay for Cherry-picked Compounds | shares compounds with Pol eta inh-1 | purified Pol-kappa, fluorescent strand-displacement substrate | Potency, µM, usual class: inhibitors | actives 76% (n = 920)
Pol eta inh-2: qHTS for Inhibitors of Polymerase Eta: Confirmatory Assay for Cherry-picked Compounds; shares compounds with Pol eta inh-1; Pol eta primer extension, TAMRA/BHQ fluorescence, 10 min; Potency, µM, hits mostly inhibitors; actives 64% (n = 2,600); AID 720502, 2013
FEN1 inh-2: qHTS Assay for the Inhibitors of FEN1: Confirmatory Assay for Cherry-picked Compounds; shares compounds with FEN1 inh-1; FEN1 flap cleavage, TAMRA/BHQ2 fluorogenic DNA substrate; Potency, µM, most hits filed as inhibitors; actives 79% (n = 880); AID 720498, 2013; further: nearly all actives have a fitted effect of over 60% in size
WRN helicase inh-2: qHTS for Inhibitors of WRN Helicase: Confirmatory Assay for Cherry-picked Compounds; actives 63% (n = 610); WRN helicase DNA unwinding, fluorescence kinetic; AID 720497, 2013; Potency, µM (titrated, usually from 57.1 µM), usual class: inhibitors; shares compounds with WRN helicase inh-1; further: nearly all actives have a fitted effect of over 65% in size
TO displacement: qHTS for Inhibitors of WRN Helicase: Thiazole Orange DNA Binding Counterscreen. Potency, µM (series often up to 57.1 µM), hits mostly inhibitors. actives 10% (n = 610). shares compounds with WRN helicase inh-1. thiazole orange DNA binding displacement, fluorescence;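 further: drop in dye fluorescence marks compound binding to DNA; nearly all actives have a fitted effect of over 60% in size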
BLM counter: qHTS for Inhibitors of WRN Helicase: BLM Helicase Counterscreen for WRN Inhibitors; shares compounds with WRN helicase inh-1; AID 720503, 2013; Recombinant BLM helicase DNA unwinding, red fluorescence; Potency, µM (series often up to 57.1 µM), usual class: inhibitors; actives 60% (n = 610); further: nearly all actives have a fitted effect of over 60% in size
Of the large screens only hits and unclear results are named; the others gave an inactive call (follow-up assays come after a bar, where shown). Only some compounds are listed: those with a hit (about 2.4% of all), similar ones and a draw of the others. The call rests on the fitted dose curve; in most records, active means well fitted curve in the direction sought with a large enough effect; inconclusive means small, poorly fitted or top-dose-only effect, or another doubt; inactive means no such curve, though single readings can be large; an effect the other way counts as inactive or inconclusive.

Cc1cc(NC(=O)c2cc(-c3cccc(Cl)c3)on2)nn1Cc1ccc(Cl)cc1	none (no result: WRN helicase inh-1)
O=C1NC(=O)N(c2ccccc2)C(=O)/C1=C\c1ccccc1[N+](=O)[O-]	WRN helicase inh-1 inconclusive, POLI inh inconclusive
Cc1c(C(=O)Nc2ccccc2Cl)oc2ccc(S(=O)(=O)N3CCCCC3)cc12	POLI inh inconclusive (no result: WRN helicase inh-1)
O=C1NC(=O)N(CCc2ccc(F)cc2)C(=O)/C1=C/c1ccco1	Pol eta inh-1 20µM, FEN1 inh-1 inconclusive, POLB inh 3.2µM, WRN helicase inh-1 35µM, POLI inh 13µM, Pol kappa inh-1 inconclusive | TbPGK inh 8.2µM | Pol iota confirm 67 | Pol eta inh-2 48 | FEN1 inh-2 76
CC(=O)[C@@H]1CC[C@H]2[C@@H]3CC[C@@H]4CC(=O)CC[C@]4(C)[C@H]3CC[C@]12C	none (no result: Pol eta inh-1, FEN1 inh-1, POLB inh, WRN helicase inh-1, POLI inh)
O=C1NC(=S)N(c2ccccc2)C(=O)/C1=C/c1ccco1	Pol eta inh-1 0.79µM, FEN1 inh-1 8.9µM, POLB inh 10µM, WRN helicase inh-1 0.95µM, POLI inh 1.6µM, Pol kappa inh-1 2.5µM | TbPGK inh 0.33µM | Pol iota confirm 0.47 | Pol kappa inh-2 0.67 | Pol eta inh-2 0.76 | FEN1 inh-2 17 | WRN helicase inh-2 0.96µM | TO displacement 11µM | BLM counter 0.19µM
Cc1cc(/C=C2\C(=O)NC(=O)N(c3ccc(Br)cc3)C2=O)c(C)n1-c1cc(C(=O)O)cc(C(=O)O)c1	Pol eta inh-1 2.5µM, FEN1 inh-1 inconclusive, POLB inh 28µM, WRN helicase inh-1 22µM, POLI inh inconclusive, Pol kappa inh-1 2.8µM | TbPGK inh inconclusive | Pol iota confirm 21 | Pol kappa inh-2 3 | Pol eta inh-2 12 | FEN1 inh-2 inconclusive | WRN helicase inh-2 24µM | TO displacement inactive | BLM counter inactive
CC#C[C@]1(O)CC[C@H]2C3C=C(C)C4=CC(=O)C=C[C@]4(C)[C@H]3[C@@H](O)C[C@@]21C (some centres undefined)	none (no result: Pol eta inh-1, FEN1 inh-1, POLB inh, WRN helicase inh-1, POLI inh)
COC(=O)c1nc(-c2ccc3c(n2)C(=O)C(N)=C(OC)C3=O)c(N)c(-c2ccc(OC)c(OC)c2O)c1C	Pol eta inh-1 10µM, FEN1 inh-1 16µM, POLB inh inconclusive, WRN helicase inh-1 inconclusive, POLI inh 8.9µM, Pol kappa inh-1 inconclusive | Pol iota confirm 47 | GALK confirm 5.3µM | Redox cycling 6.7µM | HEK293 viability inactive | Pol eta inh-2 inconclusive | FEN1 inh-2 38
COc1ccc(CN2C(=O)NC(=O)/C(=C/c3ccc([N+](=O)[O-])s3)C2=O)cc1	Pol eta inh-1 14µM, FEN1 inh-1 14µM, POLB inh 22µM, WRN helicase inh-1 40µM, POLI inh inconclusive, Pol kappa inh-1 22µM | Pol iota confirm 24 | Pol eta inh-2 5.4 | FEN1 inh-2 17
COC(=O)[C@@H]1C[C@H](OC(C)=O)C(=O)[C@H]2[C@@]1(C)CC[C@H]1C(=O)O[C@H](c3ccoc3)C[C@]21C	none (no result: Pol eta inh-1, FEN1 inh-1, POLB inh, WRN helicase inh-1, POLI inh)
C[C@H](N)C(=O)NCC(=O)N[C@H]1CSSC[C@@H](C(=O)O)NC(=O)[C@H](CO)NC(=O)[C@H]([C@@H](C)O)NC(=O)[C@H](Cc2ccccc2)NC(=O)[C@H]([C@@H](C)O)NC(=O)[C@H](CCCCN)NC(=O)[C@@H](Cc2c[nH]c3ccccc23)NC(=O)[C@H](Cc2ccccc2)NC(=O)[C@H](Cc2ccccc2)NC(=O)[C@H](CC(N)=O)NC(=O)[C@H](CCCCN)NC1=O	none (no result: Pol eta inh-1, FEN1 inh-1, POLB inh, WRN helicase inh-1, POLI inh)
